# Data reported in PubChem BioAssay AID372 (MTDP, 2006).
# Out of some 100,000 compounds screened, about 770 (0.77%) were called active. Many of the other results were omitted from the sample, so actives are more common in it than they were. Unmarked numbers belong to inactive results. Rule as the data show it: active = inhibition above about 50%; inactive = the rest.
# Biological target: Gag-Pol polyprotein (Human immunodeficiency virus type 1 group M subtype B (isolate HXB2)) (UniProt P04585)
# Test: RNase H inhibition, HIV 1 Gag Pol polyprotein, FRET biochemical assay, screening (AID 372)
# Settings: HIV-1 RT RNase H, FRET RNA/DNA substrate fluorescence; at 10 µM; stronger effect = higher value
row,Compound,inhibition
1,Cc1cccc(C2(c3cccc(C)c3)CC2C(=O)Nc2cc([N+](=O)[O-])ccc2O)c1 (configuration not stated),30%
2,COc1ccc(C(=O)Nc2sc3c(c2C(N)=O)CCCCCC3)cc1OC,0%
3,O=c1c2ccccc2c(-c2ccccc2)nn1CCc1ccccc1,53% (active)
4,Cc1cc(OCC(=O)O)c2c(C)c(Cc3ccccc3)c(=O)oc2c1,4%
5,O=C(/C=C/c1ccccc1)NC(=S)Nc1ccc(NC(=O)c2ccccc2)cc1,9%
6,COc1cc(/C=N\NC(=O)CSc2nc3ccccc3o2)ccc1O,25%
7,Cn1c(=O)c2c(nc(Sc3nc4ccccc4n3Cc3ccccc3)n2C)n(C)c1=O,0%
8,COc1cc(C(=S)N2CCCCC2)cc(Br)c1O,37%
9,CC(Oc1ccc(/C=C2/SC(=O)NC2=O)cc1)C(=O)O (configuration not stated),10%
10,COc1ccccc1C/C(N)=N/OC(=O)Cc1ccc(Cl)cc1,22%
11,O=C(NNC(=O)c1sc2cc(F)ccc2c1Cl)Nc1ccc(Cl)cc1,57% (active)
12,Cc1ccc(S(=O)(=O)c2nc(Nc3ccccc3C)sc2Cl)cc1,59% (active)
13,O=C1NC(=S)N(c2ccccc2)C(=O)/C1=C/c1cccn1-c1ccccc1,10%
14,CCc1ccc2oc(-c3ccc(C)c(NC(=O)COc4ccc(Cl)cc4)c3)nc2c1,52% (active)
15,COc1cc(/C=N/N2C(=O)C3C4C=CC(C4)C3C2=O)cc(I)c1OC (configuration not stated),0%
16,NC(=O)c1ccccc1NC(=O)c1sc2ccccc2c1Cl,0%
17,O=C1C(=O)N(c2ccc(Br)cn2)C(c2ccccc2[N+](=O)[O-])/C1=C(/O)c1ccccc1 (configuration not stated),4%
18,CCOC(=O)C1=C(C)NC(C)=C(C(=O)OC)C1c1ccc([N+](=O)[O-])cc1 (configuration not stated),16%
19,NC1=NC(=O)/C(=C/c2ccc(OS(=O)(=O)c3ccc4ccccc4c3)cc2)S1,20%
20,CCn1c(NC(=O)c2ccc(Cl)cc2)nc2ccccc21,4%
21,COc1ccc(Cc2nc3ccccc3c(=O)n2/N=C/c2cccs2)cc1OC,23%
22,COc1cc(/C=C2\SC(=Nc3ccc(C)c(Cl)c3)NC2=O)ccc1C,56% (active)
23,Brc1ccc(N2COc3ccc4ccccc4c3C2)cc1,18%
24,O=C(/C=C/c1ccco1)Nc1cccc(-c2nc3ccccc3o2)c1,10%
25,O=[N+]([O-])c1ccc(N/N=C/c2ccc(O)c(O)c2)cc1,57% (active)

row,Compound,inhibition
1,O=C(NC(=S)Nc1ccc(-c2nc3ccccc3s2)c(O)c1)c1cccs1,56% (active)
2,CCNC(=O)c1c(O)c2ccccc2n(C)c1=O,1%
3,Cc1ccc(S(=O)(=O)Oc2ccc(/C=C3\SC(=S)NC3=O)cc2)cc1,29%
4,Cc1ccc(C(=O)Nc2ccc(Cc3ccncc3)cc2)cc1[N+](=O)[O-],5%
5,O=C(O)c1ccc(/C=N/Nc2ccc([N+](=O)[O-])cc2)cc1,10%
6,O=c1[nH]c(=O)n(-c2ccccc2Cl)c(O)c1C=C1C=CC=N1,0%
7,N=C1S/C(=C\c2ccc(-c3ccccc3F)o2)C(=O)N1c1ccc2c(c1)OCO2,30%
8,O=C1NC(=S)N(c2ccccc2)C(=O)/C1=C\C=C\c1ccccc1[N+](=O)[O-],16%
9,CCOC(=O)c1ccc(N=Cc2ccc3c(c2)OCO3)cc1,4%
10,COc1ccc(OC)c(/C=C2\SC(N3CCCCCC3)=NC2=O)c1,11%
11,Cc1c(N2C(=O)S/C(=C\c3ccccc3)C2=O)c(=O)n(-c2ccccc2)n1C,0%
12,COc1cccc(C(=O)NCc2ccccc2OC)c1,2%
13,COC(=O)c1ccc(NC(=O)c2ccc3c(c2)C(=O)N(c2ccc([N+](=O)[O-])cc2)C3=O)cc1,52% (active)
14,O=C1NC(=Nc2ccc(F)cc2)S/C1=C/c1ccc(-c2ccc([N+](=O)[O-])cc2)o1,51% (active)
15,O=C(Nc1ncccc1Cl)C1CCCO1 (configuration not stated),18%
16,CCOC(=O)c1c(NC(C)=O)sc2c1CCN(C(=O)OCC)C2,9%
17,CCc1ccc(N2C(=O)/C(=C/c3ccc(I)o3)C(=O)NC2=S)cc1,97% (active)
18,C/C(=N/Nc1cc(-c2ccccc2)nc(-c2ccccc2)n1)c1ccc(O)cc1,4%
19,NC(=S)N=Nc1c(O)[nH]c2ccc(F)cc12,9%
20,Cc1ccccc1N=Cc1c(O)n(Cc2ccccc2)c(=O)[nH]c1=O,57% (active)
21,O=C(/C=C/c1ccc2c(c1)OCO2)NCc1ccc(Cl)cc1Cl,11%
22,CCC(=O)Nc1sc(Cc2ccccc2)c(C)c1C(N)=O,1%
23,Cn1c(O)c(C(=NCc2ccccc2)c2ccccc2)c(=O)n(C)c1=O,8%
24,COc1ccc(/C=C2\SC(=S)N(CCC(=O)Nc3cc(Cl)ccc3O)C2=O)cc1,53% (active)
25,COc1ccc(-c2nc3cc(NC(=S)NC(=O)c4ccccc4OC)ccc3o2)cc1Cl,13%

row,Compound,inhibition
1,COc1ccc(-n2nc3cc(C)c(NC(=O)c4ccc(-c5ccc([N+](=O)[O-])cc5OC)o4)cc3n2)cc1,54% (active)
2,C=CCc1cccc2cc(C(=O)NNC(=O)CC#N)c(=O)oc12,54% (active)
3,C=CCOc1ccc(/C=C2\SC(N3CCN(c4ccccc4)CC3)=NC2=O)cc1,13%
4,N/C(Cc1ccc([N+](=O)[O-])cc1)=N\OC(=O)c1ccc([N+](=O)[O-])cc1,6%
5,CC(=O)/C(=C(/C)O)c1ncc(-c2ccccc2)s1,12%
6,O=C(O)c1cccc(N2C(=O)c3cccnc3C2=O)c1,0%
7,O=C(O)C1Nc2ccc(F)cc2C2C=CCC12 (configuration not stated),12%
8,Cc1ccc2cc(C3=C/C(=C\c4c(Cl)cccc4Cl)C(=O)O3)ccc2c1,6%
9,Cc1cccc(NC(=O)Nc2ccc(-c3nc4ccccc4s3)cc2)c1,50% (active)
10,COc1cc(/C=C(\C#N)c2nc3ccccc3s2)cc(Br)c1O,5%
11,Oc1ccccc1/C=N/n1c(-c2ccccc2)n[nH]c1=S,11%
12,O=C(N=NC(=O)c1ccccc1O)c1ccc(-n2c(O)c3ccccc3c2O)cc1,8%
13,Cc1ccc(C(=O)NC(=S)Nc2cc(Cl)c(Cl)cc2Cl)cc1,40%
14,Cc1ccc(/C=C2/SC(=S)NC2=O)cc1[N+](=O)[O-],8%
15,O=C(Nc1ccc(-c2nc3ccccc3[nH]2)cc1)c1ccc(Cl)cc1,14%
16,O=C(Nc1ccc(F)c(Cl)c1)c1ccncc1,7%
17,O=C(Nc1ccc(S(=O)(=O)N2CCOCC2)cc1)c1ccccc1Cl,0%
18,CCOC(=O)c1c(NC(=S)NC(=O)c2ccccc2)sc2c1CC(C(C)C)OC2 (configuration not stated),12%
19,O=C1NC(=O)N(Cc2ccco2)C(=O)/C1=C\c1ccc(-c2ccc([N+](=O)[O-])cc2)o1,17%
20,COc1ccc(/C=C2\SC(=O)N(c3c(C)n(C)n(-c4ccccc4)c3=O)C2=O)cc1,0%
21,Cc1ccc(-c2n[nH]c(=S)n2/N=C/c2ccc(O)cc2)cc1,9%
22,O=P(CCCO)(c1ccc(Cl)cc1)c1ccc(Cl)cc1,1%
23,CN1C(=O)/C(=C\c2ccc(Sc3ccc(Cl)cc3)o2)SC1=S,22%
24,COc1cccc(C=C2C(=O)c3ccccc3C2=O)c1,0%
25,Cc1ccc(C)n1-c1ccc(Cl)c(C(=O)O)c1,53% (active)

row,Compound,inhibition
1,O=C(O)c1cccc(-c2ccc(/C=C3\SC(=S)N(c4ccc([N+](=O)[O-])cc4)C3=O)o2)c1,12%
2,Cc1cc(C)cc(NC(=O)Cc2ccccc2)c1,3%
3,CCOC(=O)C1=C(C)N=c2s/c(=C\c3ccc(-c4ccc(Cl)cc4Cl)o3)c(=O)n2C1c1ccc(OC)cc1 (configuration not stated),12%
4,Cc1cccc(N2CCN(C(=O)c3ccc(Br)cc3)CC2)c1C,18%
5,COc1ccc(S(=O)(=O)N(CC(=O)NCCSCc2ccc(Cl)cc2)c2cc(C)cc(C)c2)cc1OC,12%
6,COc1ccc(C2CC(=O)C3=C(C2)Nc2ccccc2NC3c2c(F)cccc2Cl)cc1 (configuration not stated),24%
7,CCOC(=O)C1=C(CC)OC(N)=C(C#N)C1c1cccs1 (configuration not stated),30%
8,CC1(C)C(c2ccccc2)=[N+]([O-])C2(CCCCC/C2=N\NC(N)=O)N1O (configuration not stated),0%
9,Cc1ccccc1N1C(=O)c2ccc(-c3nc4ccccc4c(=O)o3)cc2C1=O,2%
10,O=C(Nc1ccc(Cl)c(Cl)c1)OCCOc1ccccc1,50% (active)
11,COc1ccc(OC)c(C2NC(=S)NC(C)=C2C(=O)OCCOc2ccccc2)c1 (configuration not stated),50% (active)
12,COc1cc(NC(=O)c2cccc(Cl)c2)ccc1NC(=O)c1cc2ccccc2o1,34%
13,Cc1ccc(OCC(=O)Nc2cc(C(F)(F)F)cc(C(F)(F)F)c2)cc1C,0%
14,CC(=O)Nc1ccc(NC(=S)NC(=O)c2cccc(Br)c2)cc1,0%
15,Fc1ccc(CN2CCc3c([nH]c4ccccc34)C2)cc1,0%
16,COC(=O)c1cc(C(=O)NC2CCSC2=O)cc([N+](=O)[O-])c1 (configuration not stated),10%
17,CCn1c(-c2ccccc2C)n[nH]c1=S,2%
18,CCOc1ccc(N(CC(=O)N2CCC(C)CC2)S(=O)(=O)c2ccccc2)cc1,8%
19,COc1ccc(-c2nnc(N)s2)cc1,7%
20,CC1=NN(c2ccc(S(N)(=O)=O)cc2)C(=O)/C1=C\c1ccc(-c2cc([N+](=O)[O-])ccc2Cl)o1,46%
21,CC(C)OC(=O)c1c(NC(=O)c2ccc([N+](=O)[O-])cc2Cl)sc2c1CCCCC2,31%
22,COC(=O)c1cc(NC(=S)NC(=O)c2ccc(C)cc2)cc(C(=O)OC)c1,54% (active)
